# Reference: ChEMBL document CHEMBL1961873, “Compounds: GSK PKIS; Assays: Nanosyn kinase panel” (2012)
# What was measured:
# [1] = target: T1, Inhibitor of nuclear factor kappa-B kinase subunit epsilon (Homo sapiens) (UniProt Q14164); details: at 1 µM;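 also: reported values are averaged percent inhibition figures against human IKKε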
# T1 sequence (whole entry): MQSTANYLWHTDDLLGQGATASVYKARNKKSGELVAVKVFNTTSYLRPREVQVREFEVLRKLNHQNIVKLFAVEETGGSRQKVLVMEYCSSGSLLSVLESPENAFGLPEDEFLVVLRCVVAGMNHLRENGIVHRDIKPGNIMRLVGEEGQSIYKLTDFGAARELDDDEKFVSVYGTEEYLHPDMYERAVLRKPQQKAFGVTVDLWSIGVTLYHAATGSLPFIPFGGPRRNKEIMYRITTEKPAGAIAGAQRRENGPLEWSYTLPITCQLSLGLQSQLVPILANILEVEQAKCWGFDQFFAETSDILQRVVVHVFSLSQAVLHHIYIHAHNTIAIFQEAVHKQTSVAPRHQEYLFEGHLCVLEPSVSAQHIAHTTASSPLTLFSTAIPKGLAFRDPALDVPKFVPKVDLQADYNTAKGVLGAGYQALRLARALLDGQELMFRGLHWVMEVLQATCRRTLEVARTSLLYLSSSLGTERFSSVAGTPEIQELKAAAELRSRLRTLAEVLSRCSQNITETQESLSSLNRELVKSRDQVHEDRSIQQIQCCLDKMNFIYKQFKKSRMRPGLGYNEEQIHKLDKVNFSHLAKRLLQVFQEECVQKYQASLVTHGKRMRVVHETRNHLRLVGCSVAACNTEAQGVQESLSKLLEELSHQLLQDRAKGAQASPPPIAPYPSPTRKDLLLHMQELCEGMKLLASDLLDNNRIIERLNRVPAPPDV
# [2] = target: T2, Serine/threonine-protein kinase Nek1 (Homo sapiens) (UniProt Q96PY6); details: at 0.1 µM
# T2 sequence (whole entry): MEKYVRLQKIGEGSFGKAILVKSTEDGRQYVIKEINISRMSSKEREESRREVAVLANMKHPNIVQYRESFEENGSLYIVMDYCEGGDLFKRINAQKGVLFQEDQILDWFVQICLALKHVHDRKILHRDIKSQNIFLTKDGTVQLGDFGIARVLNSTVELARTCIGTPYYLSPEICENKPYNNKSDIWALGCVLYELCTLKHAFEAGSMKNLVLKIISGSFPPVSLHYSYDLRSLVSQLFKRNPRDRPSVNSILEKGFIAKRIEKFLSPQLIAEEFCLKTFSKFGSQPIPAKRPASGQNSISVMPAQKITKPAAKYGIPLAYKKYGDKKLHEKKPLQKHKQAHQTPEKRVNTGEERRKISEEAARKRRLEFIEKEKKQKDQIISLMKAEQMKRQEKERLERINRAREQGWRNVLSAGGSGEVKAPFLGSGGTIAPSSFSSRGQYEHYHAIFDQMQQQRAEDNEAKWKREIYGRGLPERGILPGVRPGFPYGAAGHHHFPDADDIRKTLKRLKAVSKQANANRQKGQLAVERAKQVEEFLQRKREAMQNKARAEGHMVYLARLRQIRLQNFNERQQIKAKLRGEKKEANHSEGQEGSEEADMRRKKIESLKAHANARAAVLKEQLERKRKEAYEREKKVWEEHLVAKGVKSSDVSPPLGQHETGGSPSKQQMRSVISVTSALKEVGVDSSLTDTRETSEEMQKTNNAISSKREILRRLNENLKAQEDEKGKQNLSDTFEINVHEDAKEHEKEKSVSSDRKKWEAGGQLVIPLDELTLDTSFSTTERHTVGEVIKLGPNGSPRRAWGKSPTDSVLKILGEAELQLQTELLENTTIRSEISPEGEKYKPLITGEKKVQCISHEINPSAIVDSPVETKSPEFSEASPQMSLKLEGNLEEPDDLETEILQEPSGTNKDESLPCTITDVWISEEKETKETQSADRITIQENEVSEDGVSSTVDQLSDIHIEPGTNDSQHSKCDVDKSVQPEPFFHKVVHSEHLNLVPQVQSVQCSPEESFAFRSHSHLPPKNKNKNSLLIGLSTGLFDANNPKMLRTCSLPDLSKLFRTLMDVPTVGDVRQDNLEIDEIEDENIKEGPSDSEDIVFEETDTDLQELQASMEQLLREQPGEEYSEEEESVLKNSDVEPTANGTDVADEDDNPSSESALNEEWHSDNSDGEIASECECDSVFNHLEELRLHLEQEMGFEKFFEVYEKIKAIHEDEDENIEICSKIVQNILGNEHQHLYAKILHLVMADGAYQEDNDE
# [3] = target: T2, Serine/threonine-protein kinase Nek1 (Homo sapiens); details: at 1 µM
# [4] = target: T3, Serine/threonine-protein kinase Nek2 (Homo sapiens) (UniProt P51955); details: at 0.1 µM
# T3 sequence (whole entry): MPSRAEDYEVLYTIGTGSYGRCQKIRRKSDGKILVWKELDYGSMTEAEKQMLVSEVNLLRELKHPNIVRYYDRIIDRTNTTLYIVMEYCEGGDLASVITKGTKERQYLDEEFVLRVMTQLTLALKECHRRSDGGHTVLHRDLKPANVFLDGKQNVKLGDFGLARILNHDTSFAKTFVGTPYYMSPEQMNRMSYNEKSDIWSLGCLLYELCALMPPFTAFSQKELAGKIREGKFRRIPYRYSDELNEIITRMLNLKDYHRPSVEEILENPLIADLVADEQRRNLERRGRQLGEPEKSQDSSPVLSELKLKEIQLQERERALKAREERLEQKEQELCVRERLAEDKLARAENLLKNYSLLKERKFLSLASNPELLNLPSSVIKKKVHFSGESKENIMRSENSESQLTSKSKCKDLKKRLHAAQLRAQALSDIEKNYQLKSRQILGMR
# [5] = target: T3, Serine/threonine-protein kinase Nek2 (Homo sapiens); details: at 1 µM
# [6] = target: Serine/threonine-protein kinase Nek6 (Homo sapiens) (UniProt Q9HC98); details: at 0.1 µM
# Sequence of Serine/threonine-protein kinase Nek6 (Homo sapiens) (Q9HC98 whole entry): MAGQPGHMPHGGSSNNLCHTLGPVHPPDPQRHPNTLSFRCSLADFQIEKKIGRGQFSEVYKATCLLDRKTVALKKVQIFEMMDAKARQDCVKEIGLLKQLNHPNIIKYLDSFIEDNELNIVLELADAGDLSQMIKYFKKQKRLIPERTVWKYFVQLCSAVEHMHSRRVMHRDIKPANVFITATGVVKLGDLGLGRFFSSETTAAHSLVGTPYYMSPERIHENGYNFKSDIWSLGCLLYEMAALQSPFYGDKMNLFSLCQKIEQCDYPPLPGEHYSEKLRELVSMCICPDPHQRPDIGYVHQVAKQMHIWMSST
# [7] = target: Serine/threonine-protein kinase Nek6 (Homo sapiens) (UniProt Q9HC98); details: at 1 µM
# [8] = target: Serine/threonine-protein kinase Nek7 (Homo sapiens) (UniProt Q8TDX7); details: at 0.1 µM
# Sequence of Serine/threonine-protein kinase Nek7 (Homo sapiens) (Q8TDX7 whole entry, looked up): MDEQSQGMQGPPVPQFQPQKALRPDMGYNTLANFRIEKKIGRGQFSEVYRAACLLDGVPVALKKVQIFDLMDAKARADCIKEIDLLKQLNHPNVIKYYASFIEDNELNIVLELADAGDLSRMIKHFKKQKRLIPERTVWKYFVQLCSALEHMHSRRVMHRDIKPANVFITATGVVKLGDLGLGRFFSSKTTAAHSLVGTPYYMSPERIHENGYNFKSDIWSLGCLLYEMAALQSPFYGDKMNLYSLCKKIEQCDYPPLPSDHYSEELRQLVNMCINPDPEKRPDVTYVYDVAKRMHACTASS
# [9] = target: Serine/threonine-protein kinase Nek7 (Homo sapiens) (UniProt Q8TDX7); details: at 1 µM
# [10] = target: T4, Serine/threonine-protein kinase Nek9 (Homo sapiens) (UniProt Q8TD19); details: at 0.1 µM;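 also: reported value is the mean percent inhibition of NEK9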
# T4 sequence (whole entry): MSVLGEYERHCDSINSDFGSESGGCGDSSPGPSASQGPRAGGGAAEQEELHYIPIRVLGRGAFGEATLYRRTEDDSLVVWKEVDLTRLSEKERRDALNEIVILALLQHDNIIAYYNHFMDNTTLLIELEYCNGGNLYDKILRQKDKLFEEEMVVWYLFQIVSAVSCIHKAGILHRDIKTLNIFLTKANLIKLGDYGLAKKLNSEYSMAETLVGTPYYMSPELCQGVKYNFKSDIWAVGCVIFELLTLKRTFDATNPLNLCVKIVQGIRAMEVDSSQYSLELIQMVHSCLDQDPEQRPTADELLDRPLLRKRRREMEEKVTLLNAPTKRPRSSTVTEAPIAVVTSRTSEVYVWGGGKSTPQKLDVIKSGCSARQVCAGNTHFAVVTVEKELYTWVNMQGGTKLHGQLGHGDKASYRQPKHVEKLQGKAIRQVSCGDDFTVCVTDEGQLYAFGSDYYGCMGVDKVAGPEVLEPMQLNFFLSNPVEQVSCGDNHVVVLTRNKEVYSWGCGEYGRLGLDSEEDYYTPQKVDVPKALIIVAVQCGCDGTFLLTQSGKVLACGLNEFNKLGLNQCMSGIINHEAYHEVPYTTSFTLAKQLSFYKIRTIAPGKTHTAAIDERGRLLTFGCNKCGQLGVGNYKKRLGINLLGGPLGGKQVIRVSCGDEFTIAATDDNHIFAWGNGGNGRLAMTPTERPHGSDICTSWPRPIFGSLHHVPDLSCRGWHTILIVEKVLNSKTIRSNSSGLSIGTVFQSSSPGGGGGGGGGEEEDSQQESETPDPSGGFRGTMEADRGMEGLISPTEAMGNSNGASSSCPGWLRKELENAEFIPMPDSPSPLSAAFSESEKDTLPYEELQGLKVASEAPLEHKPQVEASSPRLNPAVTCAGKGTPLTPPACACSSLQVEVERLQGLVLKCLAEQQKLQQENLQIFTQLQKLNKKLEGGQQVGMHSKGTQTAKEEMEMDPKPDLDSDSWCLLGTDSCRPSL
Structure (SMILES),inhibition [1] [%],inhibition [2] [%],inhibition [3] [%],inhibition [4] [%],inhibition [5] [%],inhibition [6] [%],inhibition [7] [%],inhibition [8] [%],inhibition [9] [%],inhibition [10] [%]
Fc1ccc(-c2nn3ncccc3c2-c2ccnc(Nc3ccc4c(c3)OCCO4)n2)cc1,7.06,2.45,1.02,5.03,4.48,0.64,3.68,6.98,4.83,6.56
CC(C)COC(=O)c1ccc2c(c1)/C(=C/Nc1ccc(S(N)(=O)=O)cc1)C(=O)N2,93.4,-1.61,2.33,-0.98,0.66,-0.45,9.49,0.03,0.46,-3.08
O=C(O[C@H]1CN[C@H](C#Cc2cc3ncnc(Nc4ccc(Cc5ccccc5)cc4)c3s2)C1)N1CCOCC1,3.15,1.41,1.96,2.89,4.01,1.71,1.61,2.18,2.21,4.6
COc1cc(N2CCN(C(C)C)CC2)ccc1Nc1nc(Nc2ccc(F)cc2C(N)=O)c2cc[nH]c2n1,4.36,3.16,11.2,3.34,2.89,2.32,5.57,2.07,7.1,4.13
CCn1cc(-c2ccnc3[nH]ccc23)c(-c2cccc(NC(=O)Nc3ccc(OCc4ccccc4)cc3)c2)n1,3.46,1.35,0.82,0.4,-1.01,-0.55,-0.07,-1.04,-5.21,3.07
COc1cccc(-n2ncc3c(N/N=C/c4ccc(F)cc4)ncnc32)c1,8.08,2.09,4.05,3.93,2.32,2.71,3.01,1.25,3.29,1.55
CCn1c(-c2nonc2N)nc2cnc(Oc3cccc(NC(=O)c4ccc(N(C)C)cc4)c3)cc21,14.1,1.17,4.28,2.85,1.24,0.89,2.25,3.09,1.46,7.55
[O-][S+]1CCN(Cc2ccc(-c3ccc4ncnc(Nc5ccc(OCc6cccc(F)c6)c(Cl)c5)c4c3)o2)CC1,7.12,1.83,3.84,6.03,7.92,12.5,1.99,2.99,8.43,12.2
COc1ccc(-c2cc(-c3c[nH]nc3-c3ccccn3)ccn2)cc1,9.71,2.15,3.74,5.8,4.88,2.87,4.34,2.27,3.19,7.56
CNC(=O)c1cc(-c2ccc(F)cc2)cc(-c2ccc(S(=O)(=O)N3CCCC3)cc2)c1N,3.73,1.09,2.25,4.19,2.55,3.41,2.7,3.41,7.48,5.37
Fc1cccc(COc2ccc(Nc3ncnc4sc(-c5ccco5)cc34)cc2Cl)c1,4.97,1.98,3.24,3.69,5.99,1.71,2.07,2.72,4.26,10.3
COc1ccc(-c2cc3c(N)ncnc3o2)cc1,-1.16,0.22,3.78,-1.56,-1.7,-0.18,-1.06,-2.18,-0.87,4.69
N#Cc1c(NC(=O)c2ccc(F)cc2)sc2c1CCCC2,3.72,9.69,3.09,2.18,1.31,2.27,2.25,2.7,2.46,3.12
CN1CCC(n2cnc(-c3ccc(F)cc3)c2-c2ccnc(N)n2)CC1,7.06,-0.73,0.96,2.43,2.64,2.5,2.17,3.21,3.4,7.9
c1cc(-c2cnn3nc(N4CCOCC4)ccc23)nc(NC2CC2)n1,5.49,3.14,6.78,4.47,4.05,0.95,0.56,3.89,4.77,-1.68
